Results: PubChem BioAssay AID1159580 (chemical genetic matrix, 2015)
The campaign covered roughly 5,500 compounds. About 2,000 (36%) were called active. Inconclusive results (about 18%) are left out. No stated cut-off is given here; in the data, active means normalized growth mostly below about 0.91 (no sharp cut-off); inconclusive means no clear call, values can overlap the other calls; inactive means mostly above about 0.92. This is one part of the list.

Assay: chemical genetic growth profiling, strain panel (AID 1159580);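 further: tested at 20 µM; growth read once vehicle control cultures reached saturation at 30 °C; 1 = growth at the plate median or of vehicle wells; lower values mean less growth of the strain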
Details: growth OD

Measured: normalized growth

CNNC
inactive: S. cerevisiae deletion strains, locus YJR075W, strain HOC1, hits give low values 1.02 | S. cerevisiae deletion strains, locus YKL009W, strain mrt4, hits give low values 0.981 | S. cerevisiae deletion strains, locus YKL068W, hits give low values 1.01 | S. cerevisiae deletion strains, locus YKL085W, strain MDH1 (second series), hits give low values 1.01 | S. cerevisiae deletion strains, locus YKL085W, strain MDH1, hits give low values 1.01 | S. cerevisiae deletion strains, locus YKL160W, strain elf1, hits give low values 0.99 | S. cerevisiae deletion strains, locus YKL190W, strain CNB1, hits give low values 1.02 | S. cerevisiae deletion strains, locus YKR001C, strain vps1, hits give low values 1.01 | S. cerevisiae deletion strains, locus YKR026C, strain gcn3, hits give low values 1.02 | S. cerevisiae deletion strains, locus YKR091W, strain srl3, hits give low values 1.02 | S. cerevisiae deletion strains, locus YLL001W, strain dnm1, hits give low values 1.02 | S. cerevisiae deletion strains, locus YLL026W, hits give low values 1 | S. cerevisiae deletion strains, locus YLL041C, strain sdh2, hits give low values 1.02 | S. cerevisiae deletion strains, locus YLR027C, strain aat2, hits give low values 1.01 | S. cerevisiae deletion strains, locus YLR039C, strain RIC1, hits give low values 1.09 | S. cerevisiae deletion strains, locus YLR058C, strain SHM2, hits give low values 1.02 | S. cerevisiae deletion strains, locus YLR102C, strain apc9, hits give low values 0.998 | S. cerevisiae deletion strains, locus YLR221C, strain rsa3, hits give low values 1.01 | S. cerevisiae deletion strains, locus YLR258W, strain gsy2, hits give low values 1.01 | S. cerevisiae deletion strains, locus YLR262C, strain YPT6 (second series), hits give low values 1.01 | S. cerevisiae deletion strains, locus YLR262C, strain YPT6, hits give low values 1.09 | S. cerevisiae deletion strains, locus YLR268W, strain sec22, hits give low values 1.02 | S. cerevisiae deletion strains, locus YLR320W, strain mms22, hits give low values 1.01 | S. cerevisiae deletion strains, locus YLR330W, strain CHS5, hits give low values 1.02 | S. cerevisiae deletion strains, locus YLR342W, strain FKS1 (second series), hits give low values 1.01 | S. cerevisiae deletion strains, locus YLR342W, strain FKS1, hits give low values 1.01 | S. cerevisiae deletion strains, locus YLR357W, strain rsc2, hits give low values 0.986 | S. cerevisiae deletion strains, locus YLR370C, strain arc18, hits give low values 1.01 | S. cerevisiae deletion strains, locus YLR371W, strain rom2, hits give low values 1 | S. cerevisiae deletion strains, locus YLR384C, strain iki3, hits give low values 1.01 | S. cerevisiae deletion strains, locus YLR418C, strain cdc73, hits give low values 0.997 | S. cerevisiae deletion strains, locus YML016C, strain PPZ1, hits give low values 1.02 | S. cerevisiae deletion strains, locus YML032C, strain rad52, hits give low values 0.97 | S. cerevisiae deletion strains, locus YML120C, strain ndi1, hits give low values 1.03 | S. cerevisiae deletion strains, locus YML124C, strain tub3, hits give low values 1.01 | S. cerevisiae deletion strains, locus YMR058W, strain fet3, hits give low values 1.01 | S. cerevisiae deletion strains, locus YMR078C, strain ctf18, hits give low values 0.994 | S. cerevisiae deletion strains, locus YMR125W, strain sto1, hits give low values 1 | S. cerevisiae deletion strains, locus YMR129W, hits give low values 0.999 | S. cerevisiae deletion strains, locus YMR205C, strain PFK2, hits give low values 1.02 | S. cerevisiae deletion strains, locus YMR223W, strain ubp8, hits give low values 1 | S. cerevisiae deletion strains, locus YMR231W, strain pep5, hits give low values 1.01 | S. cerevisiae deletion strains, locus YMR263W, strain SAP30, hits give low values 1.03 | S. cerevisiae deletion strains, locus YMR307W, strain GAS1, hits give low values 1.04 | S. cerevisiae deletion strains, locus YNL067W, strain RPL9B, hits give low values 1.03 | S. cerevisiae deletion strains, locus YNL071W, strain lat1, hits give low values 0.989 | S. cerevisiae deletion strains, locus YNL128W, strain TEP1, hits give low values 1.03 | S. cerevisiae deletion strains, locus YNL153C, strain GIM3, hits give low values 1.03 | S. cerevisiae deletion strains, locus YNL209W, strain ssb2, hits give low values 1.01 | S. cerevisiae deletion strains, locus YNL233W, strain BNI4, hits give low values 1.03 | S. cerevisiae deletion strains, locus YNL248C, strain rpa49, hits give low values 1.03 | S. cerevisiae deletion strains, locus YNL250W, strain rad50, hits give low values 0.997 | S. cerevisiae deletion strains, locus YNL271C, strain bni1, hits give low values 1.01 | S. cerevisiae deletion strains, locus YNL298W, strain CLA4, hits give low values 0.994 | S. cerevisiae deletion strains, locus YNL307C, strain MCK1, hits give low values 0.998 | S. cerevisiae deletion strains, locus YNL322C, strain KRE1 (second series), hits give low values 1.02 | S. cerevisiae deletion strains, locus YNL322C, strain KRE1, hits give low values 1.03 | S. cerevisiae deletion strains, locus YNR049C, strain mso1, hits give low values 1 | S. cerevisiae deletion strains, locus YNR052C, strain pop2, hits give low values 0.994 | S. cerevisiae deletion strains, locus YOL006C, strain TOP1, hits give low values 1.08 | S. cerevisiae deletion strains, locus YOL012C, strain htz1 1.09 | S. cerevisiae deletion strains, locus YOL147C, strain pex11, hits give low values 0.995 | S. cerevisiae deletion strains, locus YOR001W, strain rrp6, hits give low values 1.02 | S. cerevisiae deletion strains, locus YOR061W, strain CKA2, hits give low values 1.02 | S. cerevisiae deletion strains, locus YOR069W, strain VPS5, hits give low values 1.01 | S. cerevisiae deletion strains, locus YOR070C, strain gyp1, hits give low values 1.01 | S. cerevisiae deletion strains, locus YOR080W, strain dia2, hits give low values 0.99 | S. cerevisiae deletion strains, locus YOR083W, strain WHI5, hits give low values 1.01 | S. cerevisiae deletion strains, locus YOR106W, strain vam3, hits give low values 1.02 | S. cerevisiae deletion strains, locus YOR136W, strain idh2, hits give low values 0.994 | S. cerevisiae deletion strains, locus YOR144C, strain elg1, hits give low values 1 | S. cerevisiae deletion strains, locus YOR184W, strain ser1, hits give low values 1 | S. cerevisiae deletion strains, locus YOR265W, strain rbl2, hits give low values 1.02 | S. cerevisiae deletion strains, locus YOR270C, strain vph1, hits give low values 1.1 | S. cerevisiae deletion strains, locus YOR290C, strain snf2, hits give low values 1.03 | S. cerevisiae deletion strains, locus YOR316C, strain cot1, hits give low values 1.01 | S. cerevisiae deletion strains, locus YPL051W, strain arl3, hits give low values 1 | S. cerevisiae deletion strains, locus YPL055C, strain LGE1, hits give low values 1.06 | S. cerevisiae deletion strains, locus YPL078C, strain atp4, hits give low values 1.01 | S. cerevisiae deletion strains, locus YPL106C, strain sse1, hits give low values 1 | S. cerevisiae deletion strains, locus YPL240C, strain hsp82, hits give low values 1.01 | S. cerevisiae deletion strains, locus YPL241C, strain CIN2, hits give low values 1.02 | S. cerevisiae deletion strains, locus YPR119W, strain clb2, hits give low values 1 | S. cerevisiae deletion strains, locus YPR141C, strain kar3, hits give low values 1.01 | S. cerevisiae deletion strains, locus YPR163C, strain tif3, hits give low values 0.994 | S. cerevisiae deletion strains, locus YPR167C, strain met16, hits give low values 1 | S. cerevisiae deletion strains, strain wtn01, hits give low values 1.02 | S. cerevisiae strains, strain wild type, hits give low values 1.01
